Columns and labels:
Experiment in all cases: log2 ratio of Biotin-Ahx-Ub-VS probe labelling (fragment/DMSO); higher = less target engagement (more negative = stronger competition), active = hit call of the paper (q ≤ 0.05, log2 ratio ≤ -1)
Conditions in all cases: compound concentration: 200 uM; treatment time: 3 h
USP34 = USP34 (UniProt Q70CQ2)
Procedure, shortened: (§1)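 Labelled DUBs were enriched with NeutrAvidin, digested with LysC and trypsin, and run by diaPASEF LC-MS/MS. The labelling used Biotin-Ahx-Ub-VS at 0.5 µM final for 1 h on HEK293T lysate (495 µg per sample) previously treated in triplicate with fragment at 200 µM or vehicle for 3 h. Values are average log2 fragment/vehicle ratios by unpaired t-test on global-median-normalised Spectronaut quantities of proteins with ≥2 unique peptides.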

USP36 = molecular target: T1, USP36 (UniProt Q9P275)
T1 sequence (whole entry): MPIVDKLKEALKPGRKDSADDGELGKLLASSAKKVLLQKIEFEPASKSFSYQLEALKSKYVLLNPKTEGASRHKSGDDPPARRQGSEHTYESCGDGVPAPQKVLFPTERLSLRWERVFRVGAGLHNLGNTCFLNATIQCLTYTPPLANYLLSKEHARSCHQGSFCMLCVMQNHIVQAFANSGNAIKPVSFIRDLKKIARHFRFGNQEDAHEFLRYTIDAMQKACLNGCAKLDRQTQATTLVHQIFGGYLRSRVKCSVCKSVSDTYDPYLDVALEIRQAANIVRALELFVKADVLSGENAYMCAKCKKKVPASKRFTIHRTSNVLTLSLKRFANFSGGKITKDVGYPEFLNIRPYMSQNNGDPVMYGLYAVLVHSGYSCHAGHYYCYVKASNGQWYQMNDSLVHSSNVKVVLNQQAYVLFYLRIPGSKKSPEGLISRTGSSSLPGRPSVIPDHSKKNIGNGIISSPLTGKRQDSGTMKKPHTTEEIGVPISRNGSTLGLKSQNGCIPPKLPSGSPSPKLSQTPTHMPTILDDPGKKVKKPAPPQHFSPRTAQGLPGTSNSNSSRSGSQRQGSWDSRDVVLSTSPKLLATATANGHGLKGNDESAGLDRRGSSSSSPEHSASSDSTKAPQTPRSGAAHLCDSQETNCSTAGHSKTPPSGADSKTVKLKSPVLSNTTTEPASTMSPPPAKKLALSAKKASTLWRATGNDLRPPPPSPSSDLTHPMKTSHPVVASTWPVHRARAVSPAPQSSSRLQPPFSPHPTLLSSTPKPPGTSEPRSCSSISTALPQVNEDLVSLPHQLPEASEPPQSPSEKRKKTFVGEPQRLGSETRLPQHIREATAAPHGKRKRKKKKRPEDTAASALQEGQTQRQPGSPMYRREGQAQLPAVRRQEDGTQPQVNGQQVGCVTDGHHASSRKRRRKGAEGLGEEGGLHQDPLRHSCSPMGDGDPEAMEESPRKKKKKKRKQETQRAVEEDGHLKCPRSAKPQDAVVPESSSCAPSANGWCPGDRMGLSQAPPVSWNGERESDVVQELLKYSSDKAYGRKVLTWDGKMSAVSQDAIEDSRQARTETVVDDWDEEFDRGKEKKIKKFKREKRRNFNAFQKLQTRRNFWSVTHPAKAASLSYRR
Procedure, shortened: as §1

USP38 = molecular target: T2, USP38 (UniProt Q8NB14)
T2 sequence (whole entry): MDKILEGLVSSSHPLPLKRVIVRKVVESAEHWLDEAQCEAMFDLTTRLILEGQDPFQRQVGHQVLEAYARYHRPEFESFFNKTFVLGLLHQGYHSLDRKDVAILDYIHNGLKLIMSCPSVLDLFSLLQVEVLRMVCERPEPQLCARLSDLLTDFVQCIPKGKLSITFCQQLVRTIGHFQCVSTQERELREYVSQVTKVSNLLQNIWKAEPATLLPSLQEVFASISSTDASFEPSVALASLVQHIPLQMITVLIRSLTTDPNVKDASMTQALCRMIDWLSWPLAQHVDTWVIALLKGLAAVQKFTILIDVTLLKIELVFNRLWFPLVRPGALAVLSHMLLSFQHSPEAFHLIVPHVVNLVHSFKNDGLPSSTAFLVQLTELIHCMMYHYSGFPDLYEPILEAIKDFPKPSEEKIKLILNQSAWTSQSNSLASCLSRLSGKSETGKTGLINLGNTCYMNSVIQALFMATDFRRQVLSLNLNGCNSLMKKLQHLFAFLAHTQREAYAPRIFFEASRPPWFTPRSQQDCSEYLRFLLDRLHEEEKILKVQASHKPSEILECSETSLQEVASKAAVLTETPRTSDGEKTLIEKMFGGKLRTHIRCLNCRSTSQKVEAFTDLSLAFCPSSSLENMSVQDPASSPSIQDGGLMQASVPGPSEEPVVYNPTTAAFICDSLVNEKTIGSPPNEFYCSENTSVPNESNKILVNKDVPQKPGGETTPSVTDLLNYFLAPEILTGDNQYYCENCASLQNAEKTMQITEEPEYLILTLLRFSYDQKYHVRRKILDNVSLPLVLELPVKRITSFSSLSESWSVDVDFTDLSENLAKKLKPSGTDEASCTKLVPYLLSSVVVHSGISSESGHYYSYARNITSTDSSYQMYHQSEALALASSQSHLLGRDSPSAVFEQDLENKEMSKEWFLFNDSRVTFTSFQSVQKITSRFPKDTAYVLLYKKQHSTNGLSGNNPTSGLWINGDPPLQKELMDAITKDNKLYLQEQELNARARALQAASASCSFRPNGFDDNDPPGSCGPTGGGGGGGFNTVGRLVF
Procedure, shortened: as §1

USP39 = molecular target: T3, USP39 (UniProt Q53GS9)
T3 sequence (whole entry): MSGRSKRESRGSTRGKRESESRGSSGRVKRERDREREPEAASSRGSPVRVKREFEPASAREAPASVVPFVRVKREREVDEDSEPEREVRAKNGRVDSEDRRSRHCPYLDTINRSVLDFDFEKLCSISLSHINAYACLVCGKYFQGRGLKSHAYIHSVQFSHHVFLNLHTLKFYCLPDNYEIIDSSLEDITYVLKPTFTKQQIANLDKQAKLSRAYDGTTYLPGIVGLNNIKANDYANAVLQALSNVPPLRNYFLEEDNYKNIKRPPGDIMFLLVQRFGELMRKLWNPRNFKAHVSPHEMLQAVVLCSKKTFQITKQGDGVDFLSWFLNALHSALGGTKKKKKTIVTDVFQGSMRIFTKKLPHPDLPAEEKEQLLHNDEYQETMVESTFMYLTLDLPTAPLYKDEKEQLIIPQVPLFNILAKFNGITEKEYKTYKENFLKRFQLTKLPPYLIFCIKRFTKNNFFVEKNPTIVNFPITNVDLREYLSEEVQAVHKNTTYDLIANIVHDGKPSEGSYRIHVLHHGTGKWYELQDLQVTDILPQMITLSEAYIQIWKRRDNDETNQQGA
Procedure, shortened: as §1

USP4 = molecular target: T4, USP4 (UniProt Q13107)
T4 sequence (whole entry): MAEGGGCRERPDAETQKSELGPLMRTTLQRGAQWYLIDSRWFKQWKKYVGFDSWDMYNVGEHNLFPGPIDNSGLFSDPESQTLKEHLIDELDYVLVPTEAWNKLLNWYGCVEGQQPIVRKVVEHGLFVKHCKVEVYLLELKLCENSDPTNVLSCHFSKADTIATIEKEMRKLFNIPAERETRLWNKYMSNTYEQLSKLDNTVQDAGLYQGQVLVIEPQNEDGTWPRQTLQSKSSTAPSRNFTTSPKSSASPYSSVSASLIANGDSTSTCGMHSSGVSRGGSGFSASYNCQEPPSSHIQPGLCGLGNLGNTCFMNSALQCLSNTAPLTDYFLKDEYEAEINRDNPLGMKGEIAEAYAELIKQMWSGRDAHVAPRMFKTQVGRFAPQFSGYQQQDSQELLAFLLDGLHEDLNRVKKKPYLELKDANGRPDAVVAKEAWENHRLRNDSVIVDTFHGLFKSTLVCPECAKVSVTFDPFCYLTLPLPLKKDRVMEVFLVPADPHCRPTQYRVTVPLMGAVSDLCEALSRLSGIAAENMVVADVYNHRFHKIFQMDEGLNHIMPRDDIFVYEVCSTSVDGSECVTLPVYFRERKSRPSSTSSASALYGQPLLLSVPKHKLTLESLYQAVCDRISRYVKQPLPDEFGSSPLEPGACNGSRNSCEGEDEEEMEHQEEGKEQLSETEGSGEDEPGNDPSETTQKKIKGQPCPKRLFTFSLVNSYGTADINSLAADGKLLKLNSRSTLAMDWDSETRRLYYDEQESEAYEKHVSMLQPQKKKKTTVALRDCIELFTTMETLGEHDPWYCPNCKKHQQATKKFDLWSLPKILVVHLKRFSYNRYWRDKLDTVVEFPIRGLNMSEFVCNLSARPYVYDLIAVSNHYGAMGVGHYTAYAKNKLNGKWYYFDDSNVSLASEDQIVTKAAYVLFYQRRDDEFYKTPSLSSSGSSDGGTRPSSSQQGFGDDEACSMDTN
Procedure, shortened: as §1

Measured: log2 ratio of Biotin-Ahx-Ub-VS probe labelling

Chain of USP34 (Q70CQ2 whole entry, the tested form may be a part): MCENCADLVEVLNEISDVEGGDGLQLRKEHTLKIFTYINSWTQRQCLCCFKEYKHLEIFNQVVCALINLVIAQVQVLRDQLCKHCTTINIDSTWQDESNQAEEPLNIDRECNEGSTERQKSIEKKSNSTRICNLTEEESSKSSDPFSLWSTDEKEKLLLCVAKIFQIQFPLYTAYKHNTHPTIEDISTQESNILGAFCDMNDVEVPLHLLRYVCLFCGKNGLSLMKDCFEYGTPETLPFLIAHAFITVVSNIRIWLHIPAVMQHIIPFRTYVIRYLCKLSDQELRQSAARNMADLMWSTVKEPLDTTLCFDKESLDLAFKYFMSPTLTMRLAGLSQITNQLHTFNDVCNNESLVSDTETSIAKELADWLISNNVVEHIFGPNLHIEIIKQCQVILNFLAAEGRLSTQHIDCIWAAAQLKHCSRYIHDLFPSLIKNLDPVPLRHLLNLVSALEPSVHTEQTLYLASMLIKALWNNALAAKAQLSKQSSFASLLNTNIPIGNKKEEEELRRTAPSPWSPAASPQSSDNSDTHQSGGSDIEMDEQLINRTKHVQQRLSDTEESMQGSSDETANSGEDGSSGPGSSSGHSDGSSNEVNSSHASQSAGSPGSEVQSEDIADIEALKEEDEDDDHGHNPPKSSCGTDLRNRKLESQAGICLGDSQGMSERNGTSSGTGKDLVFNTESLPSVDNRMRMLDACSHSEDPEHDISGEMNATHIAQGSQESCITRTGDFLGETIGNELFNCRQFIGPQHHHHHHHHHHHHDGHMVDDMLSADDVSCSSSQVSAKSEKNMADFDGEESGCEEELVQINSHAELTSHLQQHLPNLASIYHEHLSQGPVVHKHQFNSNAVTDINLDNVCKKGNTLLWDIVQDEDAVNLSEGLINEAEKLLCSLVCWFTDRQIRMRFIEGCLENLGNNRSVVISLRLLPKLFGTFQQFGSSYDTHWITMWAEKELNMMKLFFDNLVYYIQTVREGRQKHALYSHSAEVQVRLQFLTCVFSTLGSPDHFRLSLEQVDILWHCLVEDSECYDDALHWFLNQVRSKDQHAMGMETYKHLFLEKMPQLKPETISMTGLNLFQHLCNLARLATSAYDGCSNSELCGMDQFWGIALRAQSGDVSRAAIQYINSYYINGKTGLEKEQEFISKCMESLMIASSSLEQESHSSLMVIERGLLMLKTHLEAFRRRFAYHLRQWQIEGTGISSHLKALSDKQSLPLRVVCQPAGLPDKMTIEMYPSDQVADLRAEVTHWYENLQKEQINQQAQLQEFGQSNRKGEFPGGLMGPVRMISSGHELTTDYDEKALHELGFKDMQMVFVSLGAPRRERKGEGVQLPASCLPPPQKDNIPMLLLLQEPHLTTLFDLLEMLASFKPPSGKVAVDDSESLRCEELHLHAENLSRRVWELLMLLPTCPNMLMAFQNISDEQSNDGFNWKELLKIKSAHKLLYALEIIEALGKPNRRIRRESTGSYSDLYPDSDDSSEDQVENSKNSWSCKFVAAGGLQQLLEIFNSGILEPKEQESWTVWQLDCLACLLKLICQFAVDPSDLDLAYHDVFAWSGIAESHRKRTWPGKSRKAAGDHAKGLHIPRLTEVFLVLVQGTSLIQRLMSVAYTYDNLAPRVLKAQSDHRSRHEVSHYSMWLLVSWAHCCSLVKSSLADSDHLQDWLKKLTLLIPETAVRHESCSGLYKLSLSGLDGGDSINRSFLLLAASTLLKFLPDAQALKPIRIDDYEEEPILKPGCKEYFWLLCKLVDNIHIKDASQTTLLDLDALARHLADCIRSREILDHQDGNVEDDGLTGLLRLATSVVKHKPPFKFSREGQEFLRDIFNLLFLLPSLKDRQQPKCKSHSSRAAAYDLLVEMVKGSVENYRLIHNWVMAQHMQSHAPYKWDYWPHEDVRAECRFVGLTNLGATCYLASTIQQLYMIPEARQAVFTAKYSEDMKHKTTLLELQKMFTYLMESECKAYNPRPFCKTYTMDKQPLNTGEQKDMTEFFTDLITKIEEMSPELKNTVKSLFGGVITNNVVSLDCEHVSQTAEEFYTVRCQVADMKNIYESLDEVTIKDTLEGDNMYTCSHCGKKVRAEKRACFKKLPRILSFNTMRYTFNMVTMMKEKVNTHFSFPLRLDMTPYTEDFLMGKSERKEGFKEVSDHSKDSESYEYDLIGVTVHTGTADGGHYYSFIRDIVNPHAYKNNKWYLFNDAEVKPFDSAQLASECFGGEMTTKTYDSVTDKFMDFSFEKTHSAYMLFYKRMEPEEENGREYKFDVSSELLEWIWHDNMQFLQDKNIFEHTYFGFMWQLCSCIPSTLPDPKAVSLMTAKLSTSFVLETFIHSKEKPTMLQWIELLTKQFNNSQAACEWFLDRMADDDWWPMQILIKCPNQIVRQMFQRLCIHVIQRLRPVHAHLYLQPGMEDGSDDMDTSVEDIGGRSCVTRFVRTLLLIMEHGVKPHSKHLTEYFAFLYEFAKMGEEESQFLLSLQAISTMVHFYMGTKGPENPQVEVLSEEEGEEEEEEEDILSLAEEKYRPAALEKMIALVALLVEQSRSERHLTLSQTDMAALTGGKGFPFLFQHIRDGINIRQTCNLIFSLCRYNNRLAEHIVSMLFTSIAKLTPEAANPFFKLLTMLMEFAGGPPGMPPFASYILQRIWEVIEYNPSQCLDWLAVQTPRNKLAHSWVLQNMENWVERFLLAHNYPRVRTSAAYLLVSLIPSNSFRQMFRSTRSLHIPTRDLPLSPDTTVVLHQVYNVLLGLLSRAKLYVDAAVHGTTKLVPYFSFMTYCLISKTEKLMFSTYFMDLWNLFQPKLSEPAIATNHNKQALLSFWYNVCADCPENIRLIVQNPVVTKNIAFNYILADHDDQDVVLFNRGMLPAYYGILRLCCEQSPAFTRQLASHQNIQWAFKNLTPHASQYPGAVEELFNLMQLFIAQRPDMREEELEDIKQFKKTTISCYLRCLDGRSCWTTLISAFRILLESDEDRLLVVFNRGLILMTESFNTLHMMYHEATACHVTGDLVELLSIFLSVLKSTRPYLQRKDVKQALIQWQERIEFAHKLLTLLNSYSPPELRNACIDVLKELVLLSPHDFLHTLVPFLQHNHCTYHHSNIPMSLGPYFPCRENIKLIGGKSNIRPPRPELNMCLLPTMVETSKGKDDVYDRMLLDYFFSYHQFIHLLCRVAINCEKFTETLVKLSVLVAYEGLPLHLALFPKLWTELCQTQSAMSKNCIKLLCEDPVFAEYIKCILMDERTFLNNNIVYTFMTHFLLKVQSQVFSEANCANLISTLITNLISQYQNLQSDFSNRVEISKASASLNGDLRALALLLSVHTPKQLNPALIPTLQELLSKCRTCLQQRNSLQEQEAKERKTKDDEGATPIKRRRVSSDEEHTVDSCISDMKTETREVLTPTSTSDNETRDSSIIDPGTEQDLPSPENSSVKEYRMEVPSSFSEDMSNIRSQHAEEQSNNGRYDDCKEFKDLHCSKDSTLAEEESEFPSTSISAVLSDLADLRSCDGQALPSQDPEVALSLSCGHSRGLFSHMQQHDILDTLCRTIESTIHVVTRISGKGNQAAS

O=C(CCl)NCc1ccc(Cl)cc1
inactive: USP34 -0.211 | USP36 0.0776 | USP38 -0.0243 | USP39 -0.155 | USP4 0.0847
